According to PubChem BioAssay:
The source made the active and inactive calls.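 Rule for the calls, unless noted: active = inhibition above 20% together with a positive visual image hit; inconclusive = visual image hit but inhibition not above 20%; inactive = no visual image hit.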

Experiment: inhibitors of TNFa-induced NFkB p65 translocation, primary screen, imaging, HUVEC, MLSMR starter and 10KST1 sets (AID 438);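 note: compound added about 3h40 before a 20 min TNFalpha stimulation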;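 for inhibition: signal is the nuclear over cytoplasmic p65 intensity ratio per well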
Details: HUVEC TNFa-induced p65 nuclear translocation; cell count: measured here: nuclei count (cytotoxicity indicator), at 2.08 µM; inhibition: at 2 µM, stronger effect = higher value, 0% TNFa-plus-vehicle, 100% no-TNFa wells

| Structure (SMILES) | inhibition | cell count |
| --- | --- | --- |
| CCOc1cccc(-c2nnc3n2N=C(c2cc(OC)ccc2OC)CS3)c1 | 15.8% (inactive) | 404 |
| COc1ccc2ccccc2c1CN1CCCC(CO)C1 (stereo not given) | 3.4% (inactive) | 745 |
| Cc1cc(NC(c2cccnc2)c2c(C)[nH]c3ccccc23)no1 (stereo not given) | 2.5% (inactive) | 514 |
| CC(NC(=O)c1ccc2c(c1)OCO2)C(c1cccs1)N1CCOCC1 (stereo not given) | -6.6% (inactive) | 462 |
| COCCn1nnnc1C(c1cc2ccc(OC)cc2[nH]c1=O)N1CCc2ccccc2C1 (stereo not given) | 7.5% (inactive) | 454 |
| O=C1c2ccccc2C(=O)N1CCN1CCCCC1 | 0.3% (inactive) | 528 |
| COc1ccc(S(=O)(=O)Cc2ccc(C(=O)N3CCN(c4ccccc4)CC3)o2)cc1 | -8.3% (inactive) | 524 |
| Cc1ccccc1C(=O)NC1CCN(Cc2nnnn2Cc2ccccc2)CC1 | -30.6% (inactive) | 551 |
| O=C(O)Cn1cc(C(=O)c2ccco2)c2ccccc21 | 16.3% (inactive) | 316 |
| CCOc1ccc2oc(-c3ccccc3)c(C(=O)N3CCN(CCO)CC3)c2c1 | -14.6% (inactive) | 649 |
| O=C(NC1CCCCC1)N(Cc1ccc(F)cc1)Cc1nc2ccccc2c(=O)[nH]1 | 1.1% (inactive) | 348 |
| O=C(NC1CCCCCC1)C1CCCN(S(=O)(=O)c2cccs2)C1 (stereo not given) | -6.2% (inactive) | 714 |
| Cc1cc(C(=O)Nc2sc3c(c2C#N)CCCCC3)cs1 | 6% (inactive) | 651 |
| CC(=O)Nc1ccc(S(=O)(=O)N(C2=NCC(C)S2)c2ccccc2)cc1 (stereo not given) | 5.4% (inactive) | 594 |
| CC(=O)N1CCN(S(=O)(=O)c2ccc(S(=O)(=O)NC3CC3)cc2)CC1 | -8.1% (inactive) | 716 |
| CN(C)S(=O)(=O)N1CCN(c2cccc(Cl)c2)CC1 | -0.2% (inactive) | 411 |
| CCCC(=O)Nc1cc(-c2nnc(OC)c3ccccc23)ccc1N1CCOCC1 | -9.8% (inactive) | 385 |
| CCOc1ccccc1-n1c(SCC(=O)NCc2ccco2)nnc1-c1ccncc1 | 8.9% (inactive) | 376 |
| CC(C)c1ccc(C(O)c2cnc(C(C)C)n2C)cc1 (stereo not given) | 6.9% (inactive) | 723 |
| Cc1cccc(N2CCN(Cc3c(C)n(C)n(-c4ccccc4)c3=O)CC2)c1C | 0.5% (inactive) | 451 |

| Structure (SMILES) | inhibition | cell count |
| --- | --- | --- |
| Cc1ccc2c(c1)sc1ncc(NC(=O)c3ccccc3)c(=O)n12 | 2.1% (inactive) | 324 |
| COc1ccc(CCNc2oc(-c3ccccc3OC)nc2C#N)cc1 | -4.3% (inactive) | 216 |
| N#CCCN(Cc1cccnc1)C(=O)Nc1ccc(Cl)c(Cl)c1 | 3.1% (inactive) | 398 |
| CC(=O)N1CCc2cc(S(=O)(=O)CCC(=O)Nc3cccc(F)c3)ccc21 | -1.4% (inactive) | 331 |
| CC(=O)NCc1cccc(CNC(C)=O)n1 | 9.2% (inactive) | 652 |
| CCOc1ccccc1-n1nnnc1SCC(=O)Nc1cc2oc3ccccc3c2cc1OC | -2.9% (inactive) | 374 |
| CC(=O)Nc1ccccc1OCc1nnc(-c2cccs2)o1 | 4.8% (inactive) | 392 |
| O=C1c2ccccc2C(Nc2ccc(F)cc2F)N1CCN1CCOCC1 (stereo not given) | 1.8% (inactive) | 791 |
| CNc1ccc(C(O)(C(F)(F)F)C(F)(F)F)cc1C(O)(C(F)(F)F)C(F)(F)F | 3.3% (inactive) | 667 |
| Cc1nnc(SC(=O)N2c3ccccc3Sc3ccccc32)s1 | 12% (inactive) | 348 |
| C=CCn1c(=O)c2ccccc2n2c(SC(C)C(=O)Nc3nc(-c4ccccc4)cs3)nnc12 (stereo not given) | 4% (inactive) | 462 |
| CC(=O)Nc1cc(NC(C)=O)cc(C(=O)OCC(=O)N2CC(C)OC(C)C2)c1 (stereo not given) | -3.9% (inactive) | 492 |
| COc1ccc(C2CC(c3ccc(C)cc3)Nc3ncnn32)cc1 (stereo not given) | -0.2% (inactive) | 615 |
| O=C(Nc1ccc2c(c1)OCCO2)NC1CCCCC1 | 0.5% (inactive) | 379 |
| CCc1cccc(NC(=O)Cn2cc3c(n2)CCCC3)c1 | -2.8% (inactive) | 759 |
| N#Cc1cnn(Cc2ccc(Cl)cc2)c1N | 4.5% (inactive) | 628 |
| O=C(NCCCNC1CCCCC1)c1ccc(/C=N/O)nc1 | 2% (inactive) | 221 |
| CCCCOc1ccc(-c2ncc(C(=O)OCC)c(N)n2)cc1 | 1.6% (inactive) | 377 |
| CCOP(=O)(c1ccc(N(C)C)cc1)C(O)c1c(Cl)cccc1Cl (stereo not given) | -3.5% (inactive) | 220 |
| Cc1c(NC(=O)c2nn(C)c(=O)c3ccccc23)c(=O)n(-c2ccccc2)n1C | 4.2% (inactive) | 426 |

Experiment: reduction of polyQ htt aggregates in cells – imaging, exon1htt(103Q)mCFP cells, high-content imaging, primary screen (AID 483;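 active = visual image review flags a hit and inhibition of aggregation exceeds 20%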;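 note: compound exposure lasted 3 days before fixation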;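 for nuclei count: percent of the per-plate median nuclei count of sample wells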)
Details: exon1htt(103Q)mCFP cell line, aggregate imaging, at 2 µM; inhibition of aggregation: stronger effect = higher value; nuclei count: measured here: cell count, toxicity

| Structure (SMILES) | nuclei count | inhibition of aggregation |
| --- | --- | --- |
| CCOc1cccc(-c2nnc3n2N=C(c2cc(OC)ccc2OC)CS3)c1 | 10.2% | -30.5% (inactive) |
| COc1ccc2ccccc2c1CN1CCCC(CO)C1 (stereo not given) | 110% | 4.4% (inactive) |
| Cc1cc(NC(c2cccnc2)c2c(C)[nH]c3ccccc23)no1 (stereo not given) | 112% | 7.6% (inactive) |
| CC(NC(=O)c1ccc2c(c1)OCO2)C(c1cccs1)N1CCOCC1 (stereo not given) | 113% | 17.3% (inactive) |
| COCCn1nnnc1C(c1cc2ccc(OC)cc2[nH]c1=O)N1CCc2ccccc2C1 (stereo not given) | 86.9% | -1.5% (inactive) |
| O=C1c2ccccc2C(=O)N1CCN1CCCCC1 | 113% | -9.5% (inactive) |
| COc1ccc(S(=O)(=O)Cc2ccc(C(=O)N3CCN(c4ccccc4)CC3)o2)cc1 | 70.9% | 5.7% (inactive) |
| Cc1ccccc1C(=O)NC1CCN(Cc2nnnn2Cc2ccccc2)CC1 | 110% | -10.9% (inactive) |
| O=C(O)Cn1cc(C(=O)c2ccco2)c2ccccc21 | 108% | 3.6% (inactive) |
| CCOc1ccc2oc(-c3ccccc3)c(C(=O)N3CCN(CCO)CC3)c2c1 | 89.6% | 2.8% (inactive) |
| O=C(NC1CCCCC1)N(Cc1ccc(F)cc1)Cc1nc2ccccc2c(=O)[nH]1 | 96.5% | -22.3% (inactive) |
| O=C(NC1CCCCCC1)C1CCCN(S(=O)(=O)c2cccs2)C1 (stereo not given) | 109% | -1% (inactive) |
| Cc1cc(C(=O)Nc2sc3c(c2C#N)CCCCC3)cs1 | 107% | -8.1% (inactive) |
| CC(=O)Nc1ccc(S(=O)(=O)N(C2=NCC(C)S2)c2ccccc2)cc1 (stereo not given) | 95.5% | -4.5% (inactive) |
| CC(=O)N1CCN(S(=O)(=O)c2ccc(S(=O)(=O)NC3CC3)cc2)CC1 | 99.7% | 0.7% (inactive) |
| CN(C)S(=O)(=O)N1CCN(c2cccc(Cl)c2)CC1 | 87.3% | 16.9% (inactive) |
| CCCC(=O)Nc1cc(-c2nnc(OC)c3ccccc23)ccc1N1CCOCC1 | 105% | -2% (inactive) |
| CCOc1ccccc1-n1c(SCC(=O)NCc2ccco2)nnc1-c1ccncc1 | 93% | 6% (inactive) |
| CC(C)c1ccc(C(O)c2cnc(C(C)C)n2C)cc1 (stereo not given) | 50.5% | -27.2% (inactive) |
| Cc1cccc(N2CCN(Cc3c(C)n(C)n(-c4ccccc4)c3=O)CC2)c1C | 92.6% | 9.8% (inactive) |

| Structure (SMILES) | nuclei count | inhibition of aggregation |
| --- | --- | --- |
| Cc1ccc2c(c1)sc1ncc(NC(=O)c3ccccc3)c(=O)n12 | 100% | -14.3% (inactive) |
| COc1ccc(CCNc2oc(-c3ccccc3OC)nc2C#N)cc1 | 86.1% | 4% (inactive) |
| N#CCCN(Cc1cccnc1)C(=O)Nc1ccc(Cl)c(Cl)c1 | 109% | -31.1% (inactive) |
| CC(=O)N1CCc2cc(S(=O)(=O)CCC(=O)Nc3cccc(F)c3)ccc21 | 126% | 0.3% (inactive) |
| CC(=O)NCc1cccc(CNC(C)=O)n1 | 109% | -29% (inactive) |
| CCOc1ccccc1-n1nnnc1SCC(=O)Nc1cc2oc3ccccc3c2cc1OC | 99.1% | 4.8% (inactive) |
| CC(=O)Nc1ccccc1OCc1nnc(-c2cccs2)o1 | 92.5% | -8.8% (inactive) |
| O=C1c2ccccc2C(Nc2ccc(F)cc2F)N1CCN1CCOCC1 (stereo not given) | 101% | 19.4% (inactive) |
| CNc1ccc(C(O)(C(F)(F)F)C(F)(F)F)cc1C(O)(C(F)(F)F)C(F)(F)F | 103% | -7.5% (inactive) |
| Cc1nnc(SC(=O)N2c3ccccc3Sc3ccccc32)s1 | 99.9% | 39.8% (active) |
| C=CCn1c(=O)c2ccccc2n2c(SC(C)C(=O)Nc3nc(-c4ccccc4)cs3)nnc12 (stereo not given) | 90.4% | 21.8% (inactive) |
| CC(=O)Nc1cc(NC(C)=O)cc(C(=O)OCC(=O)N2CC(C)OC(C)C2)c1 (stereo not given) | 104% | 22.1% (inactive) |
| COc1ccc(C2CC(c3ccc(C)cc3)Nc3ncnn32)cc1 (stereo not given) | 107% | -9.1% (inactive) |
| O=C(Nc1ccc2c(c1)OCCO2)NC1CCCCC1 | 58.3% | 20.1% (inactive) |
| CCc1cccc(NC(=O)Cn2cc3c(n2)CCCC3)c1 | 101% | 7.5% (inactive) |
| N#Cc1cnn(Cc2ccc(Cl)cc2)c1N | 110% | -3.8% (inactive) |
| O=C(NCCCNC1CCCCC1)c1ccc(/C=N/O)nc1 | 67.6% | -20.6% (inactive) |
| CCCCOc1ccc(-c2ncc(C(=O)OCC)c(N)n2)cc1 | 73.4% | 16.9% (inactive) |
| CCOP(=O)(c1ccc(N(C)C)cc1)C(O)c1c(Cl)cccc1Cl (stereo not given) | 99.5% | 20% (inactive) |
| Cc1c(NC(=O)c2nn(C)c(=O)c3ccccc23)c(=O)n(-c2ccccc2)n1C | 98.9% | -1.2% (inactive) |
